The values below come from PubChem BioAssay (EPA / NIEHS).

A short description of assay [1]: ATG_NFI_CIS: Attagene CIS-FACTORIAL HepG2 Assay for human Nuclear Factor I (NFI) (AID 2282989). The conditions noted are these: HepG2 cis-regulatory reporter, NFI response element transcription; actives raise or lower the signal. Summed up: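 HepG2, transient MRTU, 24 h exposure; RNA→cDNA→PCR→FAM label→HpaI→CE fluorescence. Bidirectional fit, DMSO = baseline.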
Assay [2] addresses Myc proto-oncogene protein (Homo sapiens) (UniProt P01106). The experiment in a line: ATG_Myc_CIS: Attagene CIS-FACTORIAL HepG2 Assay for human Myelocytomatosis (Myc) Proto-Oncogene Transcription Factor (AID 2282990). The conditions noted are these: HepG2, Attagene cis-reporter transcription factor activity; actives raise or lower the signal. Summed up: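 Cells of the HepG2 human liver line bear multiple cis-driven reporter transcription units. Reporter mRNA after 24 h exposure is reverse-transcribed, amplified, labelled and resolved by capillary electrophoresis, with gain- or loss-of-signal fitting relative to DMSO.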

A short description of assay [3]: ATG_NF_kB_CIS: Attagene CIS-FACTORIAL HepG2 Assay for human Nuclear Factor Kappa B (NF-kB) (AID 2282991). The conditions noted are these: HepG2 Attagene cis-factorial NF-kB reporter mRNA; actives raise or lower the signal. In short, it runs like this: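 HepG2, transient multi-reporter transfection, cis promoter elements (endogenous TFs). 24 h exposure. Total RNA → RT → PCR → 6-FAM label → HpaI → CE. Gain/loss vs DMSO.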

The nature of assay [4]: ATG_NRF2_ARE_CIS: Attagene CIS-FACTORIAL HepG2 Assay for human Nuclear Factor Erythroid 2 Related Factor 2 (NFR2) response to Antioxidant Response Elements (ARE) (AID 2282992).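 As to AC50: reporter mRNA level measured by RT-PCR and capillary electrophoresis fluorescence.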 The conditions noted are these: HepG2 Attagene ARE/NRF2 reporter, transcription factor activity; actives raise or lower the signal. In short, it runs like this: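 Multiplexed reporter mRNA profiling in HepG2 after a 24 h chemical exposure. Curves fitted in both directions relative to DMSO negative control.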

Assay [5] is described as follows: ATG_Oct_MLP_CIS: Attagene CIS-FACTORIAL HepG2 Assay for human Octamer-Binding Transcription Factor (Oct) (AID 2282993). The settings on record: HepG2 Attagene cis-factorial Oct reporter, mRNA; actives raise or lower the signal. In short, it runs like this:
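Multiplexed cis-reporter assay in human liver HepG2 cells, 24 h incubation. Reporter RNA amplified and labelled, then resolved by capillary electrophoresis; DMSO serves as negative control and baseline.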

Assay [6] concerns the target Cellular tumor antigen p53 (Homo sapiens) (UniProt P04637). In words: ATG_p53_CIS: Attagene CIS-FACTORIAL HepG2 Assay for human p53 Transcription Factor (AID 2282994). The conditions noted are these: HepG2 p53 cis-element reporter, Attagene mRNA; actives raise or lower the signal. Summed up: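 Multiplexed reporter mRNA assay in human HepG2 liver cells; cis-regulated units report endogenous factor activity. Values come from bidirectional curve fitting against DMSO negative control after 24 h treatment.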

Assay [7] deals with human Peroxisome Proliferator-activated Receptor alpha (PPARa), PPARA (gene 5465) (UniProt Q07869). In words: ATG_PPARa_TRANS: Attagene TRANS-FACTORIAL HepG2 Assay for human Peroxisome Proliferator-activated Receptor alpha (PPARa) (AID 2283001; active = hit-call score of the fitted dose curve at least 0.9, where 1 is the maximum;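 as to AC50: potency for gain of reporter signal over DMSO so agonist or activator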). In short, it runs like this:
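Read-out is fluorescence of reporter cDNA fragments resolved by capillary electrophoresis after RT-PCR. Human HepG2 liver cells carried transfected PPARa-Gal4 chimera and GAL4-UAS reporter units, treated 24 h; activity scored as increase over DMSO.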

In assay [8] the target is human Peroxisome Proliferator-activated Receptor delta (PPARd), PPARD (gene 5467) (UniProt Q03181). In words: ATG_PPARd_TRANS: Attagene TRANS-FACTORIAL HepG2 Assay for human Peroxisome Proliferator-activated Receptor delta (PPARd) (AID 2283002; active = hit-call score of the fitted dose curve at least 0.9, where 1 is the maximum). In short, it runs like this:
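Cell-based TRANS reporter: HepG2, transient MRTU transfection, 24 h exposure. Readout = reporter mRNA (RT-PCR/CE, 6-FAM). Gain-of-signal fit vs DMSO control.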

Assay [9] concerns the target Nuclear receptor subfamily 1 group I member 2 (Homo sapiens) (UniProt O75469). In words: ATG_PXR_TRANS: Attagene TRANS-FACTORIAL HepG2 Assay for human Pregnane X Receptor (PXR) (AID 2283008; active = hit-call score of the fitted dose curve at least 0.9, where 1 is the maximum). Summed up: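 Measures mRNA induction of a GAL4-UAS-driven reporter in human HepG2 cells transiently expressing PXR fused to Gal4, following 24 h treatment. DMSO served as negative control and baseline.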

Assay [10] concerns the target Peroxisome proliferator-activated receptor gamma (Homo sapiens) (UniProt P37231). The experiment in a line: ATG_PPARg_TRANS: Attagene TRANS-FACTORIAL HepG2 Assay for human Peroxisome Proliferator-activated Receptor-gamma (PPARg) (AID 2283007; active = hit-call score of the fitted dose curve at least 0.9, where 1 is the maximum). In short, it runs like this:
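Multiplexed reporter transcription units in HepG2, 24 h dosing, reporter transcripts quantified by fluorescent RT-PCR and capillary electrophoresis. Increase over DMSO scored.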

The target in assay [11] is human Retinoic Acid Receptor beta (RARb), RARB (gene 5915) (UniProt P10826). The experiment in a line: ATG_RARb_TRANS: Attagene TRANS-FACTORIAL HepG2 Assay for human Retinoic Acid Receptor beta (AID 2283004; active = hit-call score of the fitted dose curve at least 0.9, where 1 is the maximum). Summed up: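 Fluorescent capillary-electrophoresis detection of GAL4-UAS reporter mRNA defines the endpoint, with induction over DMSO-treated wells scored as activity. Transiently transfected human hepatoma HepG2 cells expressing exogenous NR–Gal4 proteins are exposed to test chemicals for 24 h.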
Chain of human Retinoic Acid Receptor beta (RARb), RARB (gene 5915) (P10826 whole entry, looked up, the tested form may be a part): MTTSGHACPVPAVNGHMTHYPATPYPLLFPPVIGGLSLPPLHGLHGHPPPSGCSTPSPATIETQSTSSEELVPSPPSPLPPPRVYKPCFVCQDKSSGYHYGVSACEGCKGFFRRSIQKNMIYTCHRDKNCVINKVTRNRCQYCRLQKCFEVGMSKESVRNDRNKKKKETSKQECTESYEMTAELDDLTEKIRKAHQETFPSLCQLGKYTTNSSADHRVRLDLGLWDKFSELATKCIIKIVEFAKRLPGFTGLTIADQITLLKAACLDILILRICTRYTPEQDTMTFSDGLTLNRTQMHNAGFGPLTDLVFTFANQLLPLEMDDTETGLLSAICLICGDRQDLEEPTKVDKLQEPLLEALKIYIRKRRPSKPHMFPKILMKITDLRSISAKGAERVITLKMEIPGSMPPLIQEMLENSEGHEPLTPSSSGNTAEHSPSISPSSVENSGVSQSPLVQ

Assay [12] addresses Retinoic acid receptor alpha (Homo sapiens) (UniProt P10276). The experiment in a line: ATG_RARa_TRANS: Attagene TRANS-FACTORIAL HepG2 Assay for human Retinoic Acid Receptor alpha (RARa) (AID 2283005; active = hit-call score of the fitted dose curve at least 0.9, where 1 is the maximum). In short, it runs like this: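 Reporter transcripts, measured by RT-PCR with fluorescent labeling and capillary electrophoresis after 24 h dosing, reflect activity of an exogenous human RARa–GAL4 fusion in transiently transfected HepG2. Fitted for increase relative to DMSO.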

In assay [13] the target is human Retinoic Acid Receptor gamma (RARg), RARG (gene 5916) (UniProt P13631). In words: ATG_RARg_TRANS: Attagene TRANS-FACTORIAL HepG2 Assay for human Retinoic Acid Receptor gamma (RARg) (AID 2283009; active = hit-call score of the fitted dose curve at least 0.9, where 1 is the maximum). In short, it runs like this:
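Transient transfection of HepG2 with multi-reporter constructs, then 24 h chemical treatment. Total RNA isolated, reverse-transcribed, PCR-amplified, fluorescently labelled and resolved by capillary electrophoresis; activity scored as mRNA induction versus DMSO.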

For assay [14], the target named is human RAR-related Orphan Receptor beta (RORb), RORB (gene 6096) (UniProt Q92753). In words: ATG_RORb_TRANS: Attagene TRANS-FACTORIAL HepG2 Assay for human RAR-related Orphan Receptor beta (RORb) (AID 2283010; active = hit-call score of the fitted dose curve at least 0.9, where 1 is the maximum). Summed up: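 Readout is reporter-gene mRNA induction, detected as fluorescence after RT-PCR and capillary electrophoresis, fitted for gain of signal against DMSO controls. Transiently transfected HepG2 liver cells carrying GAL4-UAS reporter constructs were treated for 24 hours.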
Chain of human RAR-related Orphan Receptor beta (RORb), RORB (gene 6096) (Q92753 whole entry, looked up, the tested form may be a part): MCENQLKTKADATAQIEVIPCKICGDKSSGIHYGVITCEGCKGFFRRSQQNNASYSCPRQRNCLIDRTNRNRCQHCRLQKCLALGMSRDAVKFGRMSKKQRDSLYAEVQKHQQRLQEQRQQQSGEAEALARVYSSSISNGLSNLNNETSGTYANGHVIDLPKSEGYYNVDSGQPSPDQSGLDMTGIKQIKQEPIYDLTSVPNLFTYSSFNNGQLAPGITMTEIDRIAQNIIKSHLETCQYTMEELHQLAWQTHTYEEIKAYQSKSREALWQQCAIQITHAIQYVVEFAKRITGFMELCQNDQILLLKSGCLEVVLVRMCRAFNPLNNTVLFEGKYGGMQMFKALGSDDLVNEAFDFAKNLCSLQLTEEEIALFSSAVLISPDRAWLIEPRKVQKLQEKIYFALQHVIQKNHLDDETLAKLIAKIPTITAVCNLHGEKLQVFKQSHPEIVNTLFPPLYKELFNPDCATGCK

Results filed as inconclusive are left out. Activity calls are given as the source filed them. The calls were made as follows, unless noted: active = hit-call score of the fitted dose curve at least 0.9, where 1 is the maximum; inactive = score below 0.9.

Chain of human Peroxisome Proliferator-activated Receptor alpha (PPARa), PPARA (gene 5465) (Q07869 whole entry, looked up, the tested form may be a part): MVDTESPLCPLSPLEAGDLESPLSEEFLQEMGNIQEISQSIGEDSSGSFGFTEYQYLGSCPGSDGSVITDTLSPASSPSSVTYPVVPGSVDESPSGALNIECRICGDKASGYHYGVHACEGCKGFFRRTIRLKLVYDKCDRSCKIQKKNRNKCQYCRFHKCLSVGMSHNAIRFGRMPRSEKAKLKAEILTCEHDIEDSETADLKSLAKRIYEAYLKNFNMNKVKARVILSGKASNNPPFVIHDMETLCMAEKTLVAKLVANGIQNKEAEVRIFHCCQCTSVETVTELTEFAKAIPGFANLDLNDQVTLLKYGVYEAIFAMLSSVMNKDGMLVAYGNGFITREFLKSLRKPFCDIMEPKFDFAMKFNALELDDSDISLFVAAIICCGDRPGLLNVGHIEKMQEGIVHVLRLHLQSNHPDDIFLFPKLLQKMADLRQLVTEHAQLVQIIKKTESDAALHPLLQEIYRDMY
Chain of Peroxisome proliferator-activated receptor gamma (Homo sapiens) (P37231 whole entry, looked up): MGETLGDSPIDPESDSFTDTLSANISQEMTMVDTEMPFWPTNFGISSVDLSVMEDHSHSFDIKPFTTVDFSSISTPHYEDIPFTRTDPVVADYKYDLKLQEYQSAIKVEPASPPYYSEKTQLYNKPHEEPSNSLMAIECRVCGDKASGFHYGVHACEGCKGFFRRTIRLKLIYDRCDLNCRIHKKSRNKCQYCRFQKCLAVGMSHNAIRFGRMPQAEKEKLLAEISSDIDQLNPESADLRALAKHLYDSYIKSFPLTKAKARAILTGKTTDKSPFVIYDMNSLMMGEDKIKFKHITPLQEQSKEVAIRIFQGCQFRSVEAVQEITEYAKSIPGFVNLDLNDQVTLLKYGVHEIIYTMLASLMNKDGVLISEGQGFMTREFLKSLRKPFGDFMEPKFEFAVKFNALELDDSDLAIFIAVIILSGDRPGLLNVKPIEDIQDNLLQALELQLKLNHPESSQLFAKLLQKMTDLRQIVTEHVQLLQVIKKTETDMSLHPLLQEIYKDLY
Chain of human Retinoic Acid Receptor gamma (RARg), RARG (gene 5916) (P13631 whole entry, looked up): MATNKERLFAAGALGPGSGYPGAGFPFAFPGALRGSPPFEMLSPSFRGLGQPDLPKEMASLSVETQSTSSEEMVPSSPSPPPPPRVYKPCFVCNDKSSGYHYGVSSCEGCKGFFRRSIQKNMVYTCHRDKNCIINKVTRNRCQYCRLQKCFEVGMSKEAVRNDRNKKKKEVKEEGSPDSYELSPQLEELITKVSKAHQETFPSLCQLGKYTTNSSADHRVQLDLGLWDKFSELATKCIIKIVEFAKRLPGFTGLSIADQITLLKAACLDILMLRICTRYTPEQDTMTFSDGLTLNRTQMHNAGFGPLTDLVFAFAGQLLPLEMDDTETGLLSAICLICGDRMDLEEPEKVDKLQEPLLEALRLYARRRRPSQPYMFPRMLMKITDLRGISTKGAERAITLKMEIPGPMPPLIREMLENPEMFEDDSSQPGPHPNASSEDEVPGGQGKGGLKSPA
Chain of Myc proto-oncogene protein (Homo sapiens) (P01106 whole entry, looked up): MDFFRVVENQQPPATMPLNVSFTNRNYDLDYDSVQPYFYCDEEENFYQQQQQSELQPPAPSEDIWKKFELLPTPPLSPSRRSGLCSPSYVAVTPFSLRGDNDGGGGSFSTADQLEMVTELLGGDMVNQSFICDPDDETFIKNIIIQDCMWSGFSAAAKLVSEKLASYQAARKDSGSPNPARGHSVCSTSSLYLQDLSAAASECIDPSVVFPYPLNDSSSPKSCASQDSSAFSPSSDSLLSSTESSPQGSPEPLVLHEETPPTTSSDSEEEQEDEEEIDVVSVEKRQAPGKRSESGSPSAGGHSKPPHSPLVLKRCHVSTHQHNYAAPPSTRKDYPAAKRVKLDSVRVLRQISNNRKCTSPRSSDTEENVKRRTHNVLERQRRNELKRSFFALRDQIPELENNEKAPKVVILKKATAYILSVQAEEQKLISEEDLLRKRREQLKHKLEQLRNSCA
Chain of Nuclear receptor subfamily 1 group I member 2 (Homo sapiens) (O75469 whole entry, looked up, the tested form may be a part): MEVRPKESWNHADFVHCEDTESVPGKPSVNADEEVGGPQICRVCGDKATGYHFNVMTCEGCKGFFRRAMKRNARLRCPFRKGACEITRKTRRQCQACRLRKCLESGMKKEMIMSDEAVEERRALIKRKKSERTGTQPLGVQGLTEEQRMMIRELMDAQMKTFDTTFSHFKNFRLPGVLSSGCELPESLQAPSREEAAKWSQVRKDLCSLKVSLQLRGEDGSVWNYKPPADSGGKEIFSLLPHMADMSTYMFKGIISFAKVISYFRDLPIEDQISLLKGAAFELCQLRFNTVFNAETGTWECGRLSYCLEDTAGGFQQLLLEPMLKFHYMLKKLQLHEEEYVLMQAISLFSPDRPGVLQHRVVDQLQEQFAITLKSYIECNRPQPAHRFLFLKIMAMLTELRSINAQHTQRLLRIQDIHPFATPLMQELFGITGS
Chain of human Peroxisome Proliferator-activated Receptor delta (PPARd), PPARD (gene 5467) (Q03181 whole entry, looked up): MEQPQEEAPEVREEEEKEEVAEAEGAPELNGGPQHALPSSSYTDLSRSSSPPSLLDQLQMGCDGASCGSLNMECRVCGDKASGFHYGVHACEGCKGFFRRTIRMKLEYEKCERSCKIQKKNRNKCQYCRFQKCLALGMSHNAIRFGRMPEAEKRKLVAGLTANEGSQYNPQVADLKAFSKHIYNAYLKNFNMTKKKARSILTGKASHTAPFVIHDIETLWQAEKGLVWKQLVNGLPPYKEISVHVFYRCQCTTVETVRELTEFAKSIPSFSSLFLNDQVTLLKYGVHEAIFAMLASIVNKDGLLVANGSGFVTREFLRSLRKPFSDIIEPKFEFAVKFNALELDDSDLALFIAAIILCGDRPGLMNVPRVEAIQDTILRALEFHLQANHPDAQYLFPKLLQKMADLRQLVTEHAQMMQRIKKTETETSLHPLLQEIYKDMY
Chain of Cellular tumor antigen p53 (Homo sapiens) (P04637 whole entry, looked up): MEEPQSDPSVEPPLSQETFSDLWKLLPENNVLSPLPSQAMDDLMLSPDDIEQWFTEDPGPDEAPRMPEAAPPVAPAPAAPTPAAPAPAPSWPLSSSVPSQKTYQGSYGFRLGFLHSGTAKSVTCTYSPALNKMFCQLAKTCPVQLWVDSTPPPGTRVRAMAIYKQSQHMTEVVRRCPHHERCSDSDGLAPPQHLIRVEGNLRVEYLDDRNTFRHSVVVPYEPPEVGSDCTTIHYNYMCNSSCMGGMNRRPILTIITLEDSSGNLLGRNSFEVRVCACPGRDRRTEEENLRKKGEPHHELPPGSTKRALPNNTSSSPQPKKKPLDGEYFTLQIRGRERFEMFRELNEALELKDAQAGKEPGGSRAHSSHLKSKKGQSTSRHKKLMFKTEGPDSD
Chain of Retinoic acid receptor alpha (Homo sapiens) (P10276 whole entry, looked up, the tested form may be a part): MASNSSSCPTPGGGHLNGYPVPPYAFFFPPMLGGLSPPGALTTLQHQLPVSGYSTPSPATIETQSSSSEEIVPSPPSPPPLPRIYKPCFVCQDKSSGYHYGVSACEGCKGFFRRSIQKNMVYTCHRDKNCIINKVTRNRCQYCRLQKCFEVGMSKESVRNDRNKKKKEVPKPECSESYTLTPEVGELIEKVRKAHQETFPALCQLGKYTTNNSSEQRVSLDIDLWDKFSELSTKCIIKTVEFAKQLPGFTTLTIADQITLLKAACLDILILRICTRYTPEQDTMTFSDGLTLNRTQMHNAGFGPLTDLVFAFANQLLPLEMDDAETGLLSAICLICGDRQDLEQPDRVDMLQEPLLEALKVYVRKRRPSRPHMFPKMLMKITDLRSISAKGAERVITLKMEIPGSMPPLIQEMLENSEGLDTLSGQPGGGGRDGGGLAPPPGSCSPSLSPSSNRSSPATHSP

For the compound `CC(=O)CC(N)=O`, the compound was classed as inactive in assay [1], in assay [2], in [3], in [4], in assay [5] and in assay [6]. Besides, the compound was called inactive in assay [7], in [8] and in assay [9].

Usually AC50 stands for the midpoint of the concentration-response curve, whichever way the signal moves. As to `C=CCCCCCCCCC(=O)OCCCC`, the compound was called inactive in assay [1], in assay [2], in assay [3], in assay [4], in [5] and in assay [6]. Also, the outcome in [7], in assay [8] and in [9] was inactive. Besides, the AC50 in assay [10] was 67.8 µM (active).

Consider `CC(C)(C)c1ccc(OC(=O)c2ccccc2O)cc1`, for which the result in [1], in assay [2], in [3], in [4], in [5] and in [6] was inactive. Further, the compound was called inactive in assay [7] and in [10].

Turning to `Cc1ccccc1C`, the compound was classed as inactive in assay [1], in assay [2], in assay [3], in assay [4], in assay [5] and in assay [6]. Further, the call in assay [7], in [11], in assay [12], in assay [10], in assay [9] and in [13] was inactive.

Turning to `CC(C)(C)C(=O)C=Cc1ccc(Cl)cc1`, the AC50 in [1] was 48.8 µM (active); in assay [5] it was 26.3 µM (active); in assay [6] it was 59 µM (active); in assay [7], 24.7 µM (active); in assay [10], 26.6 µM (active); in assay [9], 26.2 µM (active). For the same compound, the compound was classed as inactive in assay [2], in [3] and in assay [4].

As to `O=C(O)c1cc(Cl)cc([N+](=O)[O-])c1Cl`, the compound was classed as inactive in assay [1], in [2], in assay [3], in [4], in assay [5] and in [6]. In addition, the result in assay [7], in assay [10] and in assay [9] was inactive.

As to `CN(C)c1ccc(C(=N)c2ccc(N(C)C)cc2)cc1`, the AC50 in [1] is 0.162 µM (active); in assay [5], 0.143 µM (active); in [6] it was 29.4 µM (active). The outcome in [2], in assay [3], in assay [4], in assay [7], in assay [8] and in assay [9] was inactive. Also, the outcome in [13] was inactive.

As to `C=CC(=O)OCCC(=O)O`, the result in assay [1], in assay [2], in [3], in [5], in assay [6] and in assay [7] was inactive. The compound was classed as inactive in [10] and in assay [9]. For the same compound, the AC50 in [4] is 43.2 µM (active).

Consider `NC(=O)OCC(COC(N)=O)c1ccccc1`, for which the outcome in assay [1], in assay [2], in assay [3], in [4], in assay [5] and in assay [6] was inactive. Further, the result in [7], in assay [8], in [9] and in assay [14] was inactive.

Turning to `FC(F)=C(F)OC(F)(F)C(F)(F)C(F)(F)F`, the result in assay [1], in [2], in assay [3], in [4], in [5] and in assay [6] was inactive. The outcome in [7], in assay [8] and in assay [9] was inactive.

Take `[Cl][Nd]([Cl])[Cl]`: the call in [1], in assay [2], in assay [3], in assay [4], in [5] and in assay [6] was inactive. The compound was classed as inactive in [7], in assay [8], in assay [9] and in [13].

As to `CC=C1CC2C=CC1C2` (centres undefined), the call in [1], in assay [2], in assay [5], in [6] and in assay [8] was inactive. For the same compound, the AC50 is 100 µM (active) in assay [3], 45.9 µM (active) in assay [4], 25.9 µM (active) in assay [10] and 7.51 µM (active) in [9].
